Assay results reported in PubChem BioAssay (NCATS).
Several values for one entry are separate records, joined by “and”; a condition that tells them apart may be missing. Equal entries are not always repeated. Inconclusive results are not listed. Activity calls are given as the source filed them. Unless noted, calls come from the whole dose curve; as a rule, active = well fitted curve in the direction sought with a large enough effect; inconclusive = small, poorly fitted or top-dose-only effect, or another doubt; inactive = no such curve, though single readings can be large; an effect the other way counts as inactive or inconclusive.

How the values were obtained:
[1] = qHTS assay for small molecule agonists of the antioxidant response element (ARE) signaling pathway (AID 651741; active = well fitted activation curve with a large enough effect in the signal ratio; the % refers to the signal ratio; note: potency is the fitted concentration of half-maximal effect; for activation: % of control where 0% means no effect)
Procedure, shortened: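 Quantitative HTS in HepG2 cells stably expressing an ARE-beta-lactamase reporter; 16 h compound exposure at 37 C, followed by 2 h room-temperature incubation with LiveBLAzer B/G FRET substrate and fluorescence measurement.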

[2] = qHTS assay for small molecule disruptors of the mitochondrial membrane potential - 1 hr assay (AID 651754; calls by dose curve; note: % is set by controls: 0 for no effect and ±100 for the full control effect; nearly all actives have a fitted effect of over 35% in size)
Procedure, shortened: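 HepG2 cells, attached overnight, were exposed to compound for 1 hr at 37C, then stained 30 min with a potentiometric dye. Ratio of red aggregate (590nm) to green monomer (535nm) fluorescence reports membrane potential; collapse shifts signal toward green.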

[3] = qHTS assay for small molecule disruptors of the mitochondrial membrane potential - 5 hr assay (AID 651755; calls by dose curve; note: nearly all actives have a fitted effect of over 40% in size; note: potency is the fitted concentration of half-maximal effect)
Procedure, shortened: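 HepG2, 2,000 cells/well, overnight attach; cpd or DMSO 5 hr, 37C/5% CO2; Mito-MPS 30 min 37C; fluor 490/535 + 540/590 nm.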

[4] = molecular target: Tumor necrosis factor (Homo sapiens) (UniProt P01375); assay: qHTS assay to identify small molecules that stimulate Tumor Necrosis Factor-alpha (TNF-alpha) secretion (AID 651757; active = well fitted curve in the direction sought with a large enough effect in the signal ratio; the % refers to the signal ratio; note: 0% is about no effect)
Chain of Tumor necrosis factor (Homo sapiens) (P01375 whole entry, looked up): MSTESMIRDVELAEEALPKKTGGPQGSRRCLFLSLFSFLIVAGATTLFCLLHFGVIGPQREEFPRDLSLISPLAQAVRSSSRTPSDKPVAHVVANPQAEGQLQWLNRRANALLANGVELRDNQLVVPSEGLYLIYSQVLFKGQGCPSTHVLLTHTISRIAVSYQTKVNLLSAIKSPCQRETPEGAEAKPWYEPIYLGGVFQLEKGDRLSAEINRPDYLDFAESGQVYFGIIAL
Procedure, shortened: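 THP-1 cells (3000/well) exposed to compounds 17 hrs at 37 C. Secreted TNF-alpha detected by HTRF with cryptate- and XL665-labeled anti-TNF-alpha antibodies after 3 hr at room temperature.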

[5] = qHTS assay to identify small molecules that stimulate interleukin-8 (IL-8) secretion (AID 651758; active = well fitted activation curve with a large enough effect in the signal ratio; the % refers to the signal ratio; note: 0% is about no effect)
Procedure, shortened: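 Secreted IL-8 measured by TR-FRET sandwich (cryptate and XL665 antibodies) from THP-1 cells exposed to compound overnight (16 hrs, 37 C).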

[6] = qHTS assay for environmental chemicals that activate the Aryl hydrocarbon Receptor (AhR) signaling pathway (AID 651777); settings: 1A2-DRE human hepatoma cells, luciferase, 24 h; stronger effect = higher value; note: % of control where 0% means no effect; nearly all actives have a fitted effect of over 15% in size
Procedure, shortened: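 Human hepatoma 1A2-DRE cells, stably carrying a dioxin response element and CYP1A2 promoter driving luciferase, were exposed to compounds for 24 hr at 37 C and 5% CO2. Luciferase signal was then read after 30 min One-Glo at room temperature.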

[7] = molecular target: Peroxisome proliferator-activated receptor alpha (Homo sapiens) (UniProt Q07869); assay: qHTS assay for small molecule agonists of the peroxisome proliferator-activated receptor alpha (PPARalpha) signaling pathway (AID 651778); settings: PathHunter PPARalpha complementation, chemiluminescence, 6 h; stronger effect = higher value; note: % of control where 0% means no effect
Chain of Peroxisome proliferator-activated receptor alpha (Homo sapiens) (Q07869 whole entry, looked up): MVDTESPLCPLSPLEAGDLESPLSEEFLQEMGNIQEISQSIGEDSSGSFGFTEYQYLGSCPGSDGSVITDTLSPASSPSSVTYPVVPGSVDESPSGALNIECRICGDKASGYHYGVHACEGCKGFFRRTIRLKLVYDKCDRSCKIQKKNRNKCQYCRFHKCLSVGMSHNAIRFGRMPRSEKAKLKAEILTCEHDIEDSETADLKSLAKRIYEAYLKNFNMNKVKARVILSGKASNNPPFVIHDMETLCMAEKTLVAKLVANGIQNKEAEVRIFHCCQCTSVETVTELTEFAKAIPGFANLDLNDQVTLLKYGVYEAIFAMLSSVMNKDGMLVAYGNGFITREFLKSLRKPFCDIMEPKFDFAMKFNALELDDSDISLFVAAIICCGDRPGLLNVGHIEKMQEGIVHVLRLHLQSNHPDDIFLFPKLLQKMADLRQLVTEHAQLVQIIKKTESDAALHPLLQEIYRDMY
Procedure, shortened: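 Chemiluminescence from complemented enzyme reported PPARalpha activation in cells after 6 hr of compound treatment at 37 C. The detection reagent was incubated for 60 min at room temperature, and compounds were scored as agonists.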

[8] = Cytotoxicity counterscreen for NFkB agonists and antagonists (AID 624476); note: % is set by controls: 0 for no effect and ±100 for the full control effect
[9] = qHTS Assay for Identification of Small Molecule Agonists for NFkB Signaling Pathway. (AID 624478); note: 0% is about no effect
Procedure, shortened: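 NFkB-bla ME-180 cells carry a beta-lactamase reporter. They received compound plus TNF alpha at 10 pM final (its EC50) for 5 h at 37 C. Reporter activity was read as 460/530 nm emission ratio after 2 h LiveBLAzer substrate loading.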

[10] = qHTS Assay for Identification of Small Molecule Antagonists for NFkB Signaling Pathway. (AID 624479; calls by dose curve;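 note: pathway stimulated with TNF alpha; % is set by controls: 0 for no effect and ±100 for the full control effect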)
[11] = Cell Proliferation Assay against the TMD8 Cell Line (AID 651645); settings: TMD8 DLBCL cell line proliferation/viability; at 46.1 µM (top of the series) unless noted;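 note: cells exposed to compound for 48 h before reading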
Procedure, shortened: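 Cell viability of the ABC DLBCL line TMD8 is measured by CellTiter-Glo luminescence following a 48-hour incubation with compound. Percent activity uses DMSO as 100% and 9.2 uM bortezomib (final) as 0%.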

[12] = Cell Proliferation Assay against the HBL1 Cell Line (AID 651646); settings: HBL1 DLBCL cells; at 46.1 µM (top of the series) unless noted;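 note: cells exposed to compound for 48 h before reading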
Procedure, shortened: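 Luminescent ATP read-out (CellTiter-Glo) after 48 h compound exposure of HBL1 cells at 37 °C; percent activity was scaled between DMSO as 100% and 9.2 uM bortezomib (final) as 0%.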

[13] = Cell Proliferation Assay against the TMD8 Cell Line (Caspase readout at 16 hrs) (AID 651712); note: potency is the fitted concentration of half-maximal effect
Procedure, shortened: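 Apoptotic response of TMD8 cells was judged from caspase 3/7 activation following a 16 hour compound incubation at 37 °C. Luminescent signal was converted to percent activity, with DMSO set as 0% and 9.2 uM final bortezomib as 100%.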

[14] = Cell Proliferation Assay against the TMD8 Cell Line (Caspase readout at 8 hrs) (AID 651713); note: potency is the fitted concentration of half-maximal effect
Procedure, shortened: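 TMD8 cells in RPMI plus 5% FBS were treated with compound for 8 h at 37C. Caspase 3/7 activation was read by Caspase-Glo luminescence. Percent activity was scaled from DMSO (0%) to 9.2 uM bortezomib final (100%).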

[15] = qHTS assay for small molecule activators of the p53 signaling pathway (AID 651743; active = well fitted activation curve with a large enough effect in the signal ratio, not every such curve was filed as active; the % refers to the signal ratio; note: % of control where 0% means no effect); settings: HCT-116 p53RE-bla, beta-lactamase FRET ratio, 16 h; stronger effect = higher value
Procedure, shortened: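 Read-out is fluorescence intensity from the LiveBLAzer B/G FRET substrate, added for 2 hours at room temperature after HCT-116 p53RE-bla cells had been incubated with compounds for 16 hours at 37 C.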

[16] = molecular target: Glucagon-like peptide 1 receptor (Homo sapiens) (UniProt P43220); assay: qHTS of GLP-1 Receptor Agonists: LOPAC Validation (AID 624148);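 note: luminescence from a luciferase reporter switched on by cAMP; 0% is about no effect; higher luminescence signal means agonism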
Chain of Glucagon-like peptide 1 receptor (Homo sapiens) (P43220 whole entry, looked up): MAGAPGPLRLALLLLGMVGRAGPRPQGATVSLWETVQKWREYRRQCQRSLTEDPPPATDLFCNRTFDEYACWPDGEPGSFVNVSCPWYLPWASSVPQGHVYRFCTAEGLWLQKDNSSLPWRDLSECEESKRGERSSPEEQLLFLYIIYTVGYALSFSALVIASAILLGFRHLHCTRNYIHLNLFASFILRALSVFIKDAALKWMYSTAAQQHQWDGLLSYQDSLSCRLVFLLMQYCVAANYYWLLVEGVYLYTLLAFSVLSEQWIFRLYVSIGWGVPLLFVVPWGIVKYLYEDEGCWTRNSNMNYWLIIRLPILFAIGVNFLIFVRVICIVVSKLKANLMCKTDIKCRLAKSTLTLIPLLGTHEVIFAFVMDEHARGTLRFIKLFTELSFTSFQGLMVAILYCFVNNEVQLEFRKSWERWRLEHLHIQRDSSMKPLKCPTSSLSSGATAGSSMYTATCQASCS
Procedure, shortened: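 Agonism scored as increased luciferase luminescence driven by cAMP in HEK293 clones carrying GLP-1R. Cells settled 12 hours, received compound for 4-6 hr at 37 deg C, 5% CO2, and were read after 12 min detection reagent at RT.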

[17] = qHTS of Nrf2 Activators: LOPAC Validation (AID 624149); note: 0% is about no effect
Procedure, shortened: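 AREc32_Fluc cells, 1000/well in OPTI-MEM with 5% FBS, grown overnight, then exposed to compounds for 24 hr at 37 deg C, 5% CO2. ARE-driven firefly luciferase read by Steady-Glo luminescence after 30 min at RT.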

[18] = qHTS assay for small molecule activators of the nuclear factor-kappa B (NF-kB) signaling pathway (AID 651749; active = well fitted activation curve with a large enough effect in the signal ratio; the % refers to the signal ratio; note: % of control where 0% means no effect); settings: NF-kB-bla ME-180 cells, beta-lactamase FRET ratio, 16 h; activation: stronger effect = higher value
Procedure, shortened: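 Readout: beta-lactamase reporter driven by an NF-kB response element, detected fluorescently as loss of FRET. Cells were the ME-180 line, treated 16 hr at 37C with pin-transferred compound.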

## CCCCCCCCCCCCOS(=O)(=O)O
[1]
  Potency: inactive
[2]
  Potency: inactive
[3]
  Potency: inactive
[4]
  outcome: inactive
[5]
  outcome: inactive
[6]
  activation: 1.08% (inactive) [middle of 4 runs]
[7]
  max response: 11.8% (inactive) and 23.9% (inactive) and 3.99% (inactive)

## CC(=O)O[C@@]12CO[C@@H]1C[C@H](O)[C@@]1(C)C(=O)[C@H](O)C3=C(C)[C@@H](OC(=O)[C@H](O)[C@@H](NC(=O)OC(C)(C)C)c4ccccc4)C[C@@](O)([C@@H](OC(=O)c4ccccc4)[C@H]21)C3(C)C
[8]
  outcome: inactive
[9]
  outcome: inactive
[10]
  outcome: inactive
[11]
  viability (% of control): 32.1%
[12]
  viability, percent of control: 69%
[13]
  Potency: 37.2 µM (active)
[14]
  Potency: inactive

## Oc1cn2c(n1)Nc1ccc(Cl)c(Cl)c1C2
[11]
  viability (% of control): 87.9%
[12]
  viability, percent of control: 58.4%
[13]
  Potency: inactive
[14]
  Potency: inactive

## CCCCOC(=O)c1ccc(O)cc1
[1]
  Potency: 30.6 µM (active)
[15]
  activation: 1.4% (inactive) and -3.01% (inactive)
[3]
  Potency: 37.6 µM (active)
[4]
  outcome: inactive
[6]
  activation: 6.66% (inactive) and 14.1% (inactive)
[7]
  max response: -8.78% (inactive) and 4.43% (inactive)

## O=C1Nc2ccc(Cl)cc2[C@@](C#CC2CC2)(C(F)(F)F)O1
[11]
  viability (% of control): 3.1% [at 92.2 µM]
[12]
  viability, percent of control: 2.9% [at 92.2 µM]
[14]
  Potency: 17.1 µM (active)

## C[C@]12CC[C@@H]3c4ccc(O)cc4CC[C@H]3[C@@H]1CCC2=O
[16]
  outcome: inactive
[17]
  outcome: inactive
[15]
  activation: 0.661% (inactive)
[18]
  activation: -1.43% (inactive)
[6]
  activation: 0.316% (inactive)
[7]
  max response: -1.03% (inactive)

## O=C1c2c(O)cccc2Cc2cccc(O)c21
[1]
  Potency: inactive
[15]
  activation: -1.03% (inactive)
[4]
  outcome: inactive
[5]
  outcome: inactive
[6]
  activation: -0.232% (inactive)
[7]
  max response: -2.77% (inactive)
